Measurements: PubChem BioAssay AID1159580 (chemical genetic matrix, 2015)
“And” between values parts separate entries of the source, which are not always exact repeats. Equal values may be shown once. The whole screen tested about 5,500 compounds, of which about 2,000 (36%) were called active. Roughly 18% stayed inconclusive and do not appear here. Rule as the data show it: active = normalized growth mostly below about 0.91 (no sharp cut-off); inconclusive = no clear call, values can overlap the other calls; inactive = mostly above about 0.92. This is one part of the list.

Test: chemical genetic growth profiling, strain panel (AID 1159580);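 also: tested at 20 µM; growth read once vehicle control cultures reached saturation at 30 °C; 1 = growth at the plate median or of vehicle wells; lower values mean less growth of the strain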
Settings: S. cerevisiae deletion strains, growth OD

Measured: normalized growth

C[C@@H]1C(=O)O[C@H]2[C@H]1CC[C@@]1(C)C=CC(=O)[C@@]3(C)O[C@@]213
inactive: locus YAL013W, strain DEP1, active compounds read low 1 | locus YAL021C, strain ccr4, active compounds read low 1.01 | locus YAL026C, strain drs2, active compounds read low 1.02 | locus YAL030W, strain snc1, active compounds read low 1.01 | locus YBL061C, strain skt5, active compounds read low 1.01 | locus YBR009C, strain hhf1, active compounds read low 1.01 | locus YBR021W, strain FUR4, active compounds read low 1 | locus YBR023C, strain chs3, active compounds read low 1.02 | locus YBR171W, strain sec66, active compounds read low 1.02 | locus YBR229C, strain ROT2, active compounds read low 1.01 | locus YBR231C, strain swc5, active compounds read low 1.02 | locus YBR279W, strain paf1, active compounds read low 1.01 | locus YCL011C, strain gbp2, active compounds read low 1.01 | locus YCL016C, strain dcc1, active compounds read low 1 | locus YCL029C, strain bik1, active compounds read low 1.04 | locus YCL069W, strain vba3, active compounds read low 1.03 | locus YCR088W, strain abp1, active compounds read low 1.01 | locus YDL005C, strain med2, active compounds read low 1.02 | locus YDL035C, strain GPR1, active compounds read low 1.02 | locus YDL040C, strain nat1, active compounds read low 1 | locus YDL074C, strain BRE1, active compounds read low 1.02 | locus YDL101C, strain DUN1, active compounds read low 1.01 | locus YDL134C, strain PPH21, active compounds read low 0.993 | locus YDL185W, strain tfp1, active compounds read low 0.986 | locus YDL192W, strain arf1, active compounds read low 1.01 | locus YDR001C, strain nth1, active compounds read low 1.01 | locus YDR069C, strain doa4, active compounds read low 1.03 | locus YDR101C, strain arx1, active compounds read low 1.01 | locus YDR137W, strain rgp1, active compounds read low 0.982 | locus YDR150W, strain NUM1, active compounds read low 1.01 | locus YDR159W, strain sac3, active compounds read low 1.06 | locus YDR162C, strain NBP2, active compounds read low 1.02 | locus YDR195W, strain ref2 1.01 | locus YDR297W, strain sur2, active compounds read low 1 | locus YDR318W, strain mcm21, active compounds read low 1.02 | locus YDR334W, strain swr1, active compounds read low 1.02 | locus YDR335W, strain msn5, active compounds read low 1.01 | locus YDR388W, active compounds read low 1.01 | locus YDR392W, strain spt3, active compounds read low 0.996 | locus YDR502C, strain sam2, active compounds read low 1.02 | locus YEL003W, strain gim4, active compounds read low 1.01 | locus YEL037C, strain rad23, active compounds read low 1.02 | locus YEL061C, strain CIN8 (second series), active compounds read low 1.01 | locus YEL061C, strain CIN8, active compounds read low 1.01 | locus YER015W, strain faa2, active compounds read low 1.02 | locus YER016W, strain bim1, active compounds read low 1.01 | locus YER110C, active compounds read low 1.01 | locus YER111C, strain swi4, active compounds read low 1.02 | locus YER155C, strain BEM2 (second series), active compounds read low 1.03 | locus YER155C, strain BEM2, active compounds read low 0.996 | locus YER167W, strain BCK2, active compounds read low 1.02 | locus YFR010W, strain ubp6, active compounds read low 1.06 | locus YGL078C, strain dbp3, active compounds read low 1.03 | locus YGL086W, strain mad1, active compounds read low 1.02 | locus YGL167C, strain pmr1, active compounds read low 1.02 | locus YGL173C, strain kem1, active compounds read low 1.02 | locus YGL227W, strain vid30, active compounds read low 1.02 | locus YGL240W, strain doc1, active compounds read low 1.01 | locus YGL248W, strain PDE1, active compounds read low 1.02 | locus YGL253W, strain hxk2, active compounds read low 1.05 | locus YGR078C, strain PAC10, active compounds read low 1.02 | locus YGR135W, strain pre9, active compounds read low 1.03 | locus YGR229C, strain SMI1, active compounds read low 1.02 | locus YGR252W, strain gcn5, active compounds read low 1.06 | locus YHR013C, strain ard1, active compounds read low 0.995 | locus YHR027C, strain rpn1, active compounds read low 1.02 | locus YHR030C, strain SLT2, active compounds read low 1.01 and 1.04 | locus YHR079C, strain IRE1 (second series), active compounds read low 1.02 | locus YHR079C, strain IRE1, active compounds read low 1.04 | locus YHR094C, strain hxt1, active compounds read low 1 | locus YHR129C, strain ARP1, active compounds read low 1.01 | locus YHR142W, strain chs7, active compounds read low 1.02 | locus YHR200W, strain rpn10, active compounds read low 1.02 | locus YIL066C, strain RNR3, active compounds read low 1.02 | locus YIL073C, strain SPO22, active compounds read low 1.05 | locus YIL125W, strain kgd1, active compounds read low 1.03 | locus YIR030C, strain dcg1, active compounds read low 1.02 | locus YJL092W, strain hpr5, active compounds read low 1.02 | locus YJL095W, strain BCK1 (second series), active compounds read low 1.01 | locus YJL095W, strain BCK1, active compounds read low 1.03 | locus YJL115W, strain asf1, active compounds read low 1.02 | locus YJL129C, strain trk1, active compounds read low 1.04 | locus YJL134W, strain LCB3, active compounds read low 1 | locus YJL154C, strain vps35, active compounds read low 1.01 | locus YJL164C, strain tpk1, active compounds read low 1.01 | locus YJL166W, strain qcr8, active compounds read low 1.01 | locus YJL168C, strain set2, active compounds read low 1.01 | locus YJL187C, strain SWE1 (second series), active compounds read low 1.04 | locus YJR043C, strain POL32, active compounds read low 1.02 | locus YJR066W, strain TOR1, active compounds read low 0.959 | locus YJR075W, strain HOC1, active compounds read low 1.02
